Drawing on PubChem BioAssay (NCATS), this text covers outcome and Potency for 14 compounds.

Results filed as inconclusive are left out. Values without a mark were called inactive. Active and inactive are the calls of the source. Calls come from the whole dose curve; as a rule, active = well fitted curve in the direction sought with a large enough effect; inconclusive = small, poorly fitted or top-dose-only effect, or another doubt; inactive = no such curve, though single readings can be large; an effect the other way counts as inactive or inconclusive.

The test system of test [1] is HACAT. Kind of test: qHTS assay to identify novel small-molecules to repurpose for Merkel cell carcinoma treatment (AID 1296009). Note: nearly all actives have a fitted effect of over 60% in size. The note with it: MCC and control cell lines, CellTiter-Glo viability, 72 h; at 44.8 µM (top of the series) unless noted. A digest of the protocol:
(§1)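 Viability readout: ATP luminescence (CellTiter-Glo) after 72 hr drug exposure at 37 degree celsius. Dose-response format was 8 points for NPC and 11 points for MIPE; data normalized to in-plate controls.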
In general terms: qHTS replaces the single test concentration by a dilution series.

Test [2] relates to MCC-13. The test is described as above. The conditions noted are these: MCC and control cell lines, CellTiter-Glo viability, 72 h; series mostly up to 46 µM. A digest of the protocol:
as §1
(ATP-based viability assays read luminescence as a measure of living cells.)

For test [3], the system named is MCC-26. Described as above. The conditions noted are these: MCC and control cell lines, CellTiter-Glo viability, 72 h; series mostly up to 46 µM. A digest of the protocol: as §1
Test [4] deals with MKL-1. The description is as above. The note with it: MCC and control cell lines, CellTiter-Glo viability, 72 h; series mostly up to 46 µM. The method, boiled down: as §1
Test [5] relates to WaGa. The description is as above. The note with it: MCC and control cell lines, CellTiter-Glo viability, 72 h; series mostly up to 46 µM. A digest of the protocol:
as §1

The subject of test [6] is C33A. Kind of test: Primary qHTS to identify gynecologic anti-cancer compounds using libraries of approved drugs and bioactive compounds (AID 1345084). Note: nearly all actives have a fitted effect of over 55% in size. The conditions noted are these: Gynecologic cancer cell panel viability, ATPlite luminescence, 48 h; series mostly up to 57.5 µM. The method, boiled down:
(§2)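 Cells, 1,000 per well, plated 16 h, then exposed 48 h at 37 C to compounds. Viability by ATPlite luminescence after 15 min at room temperature.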

Test [7] concerns CAOV3. Described as above. The note with it: Gynecologic cancer cell panel viability, ATPlite luminescence, 48 h; series mostly up to 57.5 µM. The method, boiled down: as §2
The subject of test [8] is CASKI. Described as above. The note with it: Gynecologic cancer cell panel viability, ATPlite luminescence, 48 h; series mostly up to 57.5 µM. A digest of the protocol:
as §2

The test system of test [9] is Es-2. Described as above. The conditions noted are these: Gynecologic cancer cell panel viability, ATPlite luminescence, 48 h; series mostly up to 57.5 µM. A digest of the protocol:
as §2

The test system of test [10] is HeLa. Described as above. The conditions noted are these: Gynecologic cancer cell panel viability, ATPlite luminescence, 48 h; series mostly up to 57.5 µM. A digest of the protocol:
as §2

The subject of test [11] is Hek293T. Described as above. The conditions noted are these: Gynecologic cancer cell panel viability, ATPlite luminescence, 48 h, control line for the selectivity index; series mostly up to 57.5 µM. The method, boiled down:
as §2

The subject of test [12] is JEG-3. The description is as above. The note with it: Gynecologic cancer cell panel viability, ATPlite luminescence, 48 h; series mostly up to 57.5 µM. A digest of the protocol:
as §2

Test [13] relates to OV90. The test is described as above. The note with it: Gynecologic cancer cell panel viability, ATPlite luminescence, 48 h; series mostly up to 57.5 µM. The method, boiled down: as §2
Test [14] concerns PA-1. Described as above. The note with it: Gynecologic cancer cell panel viability, ATPlite luminescence, 48 h; series mostly up to 57.5 µM. A digest of the protocol:
as §2

Test [15] deals with NIH3T3. Kind of test: Cytotoxic Profiling of Annotated Libraries Using Quantitative High-Throughput Screening (AID 1296008). Note: nearly all actives have a fitted effect of over 60% in size. The note with it: Five cell lines viability, CellTiter-Glo ATP luminescence, 48-72 h; max response: active compounds read low. A digest of the protocol: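 Compounds were pin-transferred onto cells and incubated 48 or 72 hr at 37 degree Celsius, 95% humidity. CellTiter-Glo was added, plates sat 10 min at room temperature, then ATP-coupled luminescence was imaged as the viability read-out.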

The subject of test [16] is MKL-2. Kind of test: qHTS assay to identify novel small-molecules to repurpose for Merkel cell carcinoma treatment (AID 1296009). Note: nearly all actives have a fitted effect of over 60% in size. The conditions noted are these: MCC and control cell lines, CellTiter-Glo viability, 72 h; series mostly up to 46 µM. A digest of the protocol: as §1
Test [17] deals with SKOV3. Kind of test: Primary qHTS to identify gynecologic anti-cancer compounds using libraries of approved drugs and bioactive compounds (AID 1345084). Note: nearly all actives have a fitted effect of over 55% in size. The note with it: Gynecologic cancer cell panel viability, ATPlite luminescence, 48 h; series mostly up to 57.5 µM. The method, boiled down: as §2
In test [18] the test system is UISO. Kind of test: qHTS assay to identify novel small-molecules to repurpose for Merkel cell carcinoma treatment (AID 1296009). Note: nearly all actives have a fitted effect of over 60% in size. The note with it: MCC and control cell lines, CellTiter-Glo viability, 72 h; series mostly up to 46 µM. The method, boiled down:
as §1

Test [19] deals with NIH3T3. The description is as above. The conditions noted are these: MCC and control cell lines, CellTiter-Glo viability, 72 h; at 44.8 µM (top of the series) unless noted. The method, boiled down: as §1
Potency is the fitted concentration of half-maximal effect.

As for `Cc1cc(-c2ccc(CC(=O)Nc3ccc(-c4cccnc4)cc3)cc2)ccn1`, the call in test [1] was inactive. Besides, the Potency result in [2], in [3], in test [4] and in test [5] was “inactive” each time.
`COc1ccccc1[C@H](c1cccc2ccccc12)[C@@](C)(C#N)C(=O)N1CCC(c2cccc(C(F)(F)F)c2)CC1`: the Potency result in test [2], in [3], in test [6], in test [7], in test [8] and in test [9] was “inactive” throughout. The Potency result in test [10], in test [11], in [12], in [13] and in [14] was “inactive” each time.
Consider `Cc1c(CN2CCN(C(=O)C(C)C)CC2)sc2c(N3CCOCC3)nc(-c3cnc(N)nc3)nc12`, for which the Potency in [15] was 0.469 µM (active). Moreover, the Potency entry in test [5] was “inactive”.
Take `CCOc1ccn(-c2ccc(F)cc2)c(=O)c1C(=O)Nc1ccc(Oc2ccnc(N)c2Cl)c(F)c1`: the Potency entry in [2], in test [3], in test [4], in [16], in test [5] and in [6] was “inactive” throughout. Also, the Potency entry in [8], in [9], in test [11], in test [12], in test [13] and in [14] was “inactive” throughout. For the same compound, the Potency entry in test [17] was “inactive”.
Turning to `CCCCCCCc1ccc(CCc2cccc(O)c2C(=O)O)cc1`, the compound was called inactive in [1]. The Potency entry in test [2], in [3], in [4], in test [16], in [18] and in test [5] was “inactive” each time.
For the compound `CCC(C)(C)C(=O)O[C@H]1C[C@@H](C)C=C2C=C[C@H](C)[C@H](CC[C@@H]3C[C@@H](O)CC(=O)O3)[C@H]21`, the Potency result in test [6], in [8], in test [12], in test [14] and in [17] was “inactive” in each case.
On to `COc1ccc2c3n(c(=NC(=O)c4cccnc4)nc2c1OC)CCN3`, for which the Potency result in test [2], in test [4] and in [16] was “inactive” in each case.
With `CC(C)C[C@H](NC(=O)[C@@H](O)[C@H](N)Cc1ccccc1)C(=O)O`, the Potency entry in test [2], in [3], in [4] and in test [5] was “inactive” each time.
Regarding `Cc1n[nH]c(C)c1Cc1sc2c(c1C(=O)N1C[C@H](O)CO1)c(=O)n(C)c(=O)n2CC(C)C`, the Potency entry in test [2], in [3], in [4], in test [16], in [18] and in test [5] was “inactive” throughout. Further, the Potency entry in test [6], in [8], in test [9], in [10], in [11] and in test [12] was “inactive” each time. The Potency entry in test [13], in [14] and in test [17] was “inactive” throughout.
With `CCn1cc(C(=O)O)c(=O)c2cc(F)c(N3CCNC(C)C3)c(F)c21` (stereo unspecified), the outcome in [1] and in test [19] was inactive. In addition, the Potency result in test [2], in [3], in [4], in [16], in test [18] and in test [5] was “inactive” throughout. For the same compound, the Potency result in test [6], in test [7], in [8], in test [9], in test [10] and in [11] was “inactive” each time. Moreover, the Potency entry in test [12], in [13], in [14] and in test [17] was “inactive” each time.
On to `CC(=O)NC(C)c1ccc(Oc2ccc(OC(C)C)cc2)cc1` (stereo unspecified), for which the Potency entry in test [2] and in [4] was “inactive” throughout.
`Nc1nc2c(ncn2COCCO)c(=O)[nH]1`: the Potency entry in test [6], in [7], in [9], in [10], in test [11] and in [12] was “inactive” in each case. For the same compound, the Potency entry in [13], in test [14] and in [17] was “inactive” throughout.
As for `Cc1cc2c(C(C)C)c(O)c(O)c(C=O)c2c(O)c1-c1c(C)cc2c(C(C)C)c(O)c(O)c(C=O)c2c1O`, the Potency entry in [2], in test [3], in [8], in [9] and in test [12] was “inactive” each time. In addition, the results for the Potency in test [4], in test [18] and in [5] were 13.3 µM (active), 21.1 µM (active) and 23.7 µM (active), respectively.
For the compound `C#Cc1cccc(Nc2ncnc3cc(OCCOC)c(OCCOC)cc23)c1`, the Potency entry in [2], in [3], in test [4], in [16], in [6] and in [8] was “inactive” each time. Also, the Potency result in [9], in test [10], in test [11], in test [12], in test [13] and in test [14] was “inactive” each time. Besides, the figures for the Potency in test [5] and in [17] were 29.6 µM (active) and 10 µM (active), respectively.
